Only some compounds are listed: those with a hit (about 7.6% of all), similar ones and a draw of the others.
p53 reactivation: restores transcriptional activity of mutant p53; H1299 p53-A138V BP100-luciferase reporter, luminescence, 24 h; Potency, µM (highest dose often 92.2 µM), actives largely listed as activators; actives 0.063% (n = 320,000); AID 504706; further: nearly all actives have a fitted effect of over 45% in size
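p53-null H1299 cells stably carrying temperature-sensitive p53-A138V and a BP100-luciferase reporter were pinned with compounds (4-point, 1:5 series) and held 24 hrs at 37 deg C. Luminescence was read 10 min after detection reagent.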
Gal4-VP16 FLuc: Gal4-VP16 reporter inhibition counter-screen | Drosophila S2 Gal4-VP16 UAS-luciferase, luminescence, 20 h | Potency, µM (doses to about 53.6 µM), hits mostly inhibitors | actives 3.5% (n = 310,000);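 further: Gal4-VP16 expression switched on by copper sulfate through the metallothionein promoter; nearly all actives have a fitted effect of over 50% in size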
Giardia killer: kills Giardia lamblia. Giardia lamblia trophozoite viability. activity change, % at 7.66 µM, hits read low. actives 0.15% (n = 340,000). AID 540267; in the data active means activity change below about -80%; inconclusive means between about -30% and that limit;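 further: parasites exposed to compound for two days anaerobically before the ATP read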
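Anaerobic 48 hrs incubation at 37 deg C of 100 trophozoites/well with test compounds; ATPLite 1-Step luminescence, 15-30 min RT, reports cellular ATP as viability.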
ELG1 DNA repair: ELG1-dependent DNA repair inhibition. Potency, µM (highest dose often 46.1 µM), usual class: inhibitors. HEK293T ELG1-luciferase reporter, luminescence, 16 h; DNA damage induced by 5-fluorouridine. actives 2.3% (n = 330,000). AID 504467; further: nearly all actives have a fitted effect of over 55% in size
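HEK293T cells expressing luciferase-tagged ELG1 (2,000/well) received 5-Fluorouridine plus compound or DMSO for 16 hr at 37 °C. Luciferase was read by ONE-Glo luminescence after 30 min at room temperature.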
BRCA1 expr up: BRCA1 expression activation | Potency, µM (top dose mostly 46.1 µM), hits mostly activators | actives 1.1% (n = 380,000) | MCF7-BRCA1-FFLuc reporter, luminescence, 48 h; response scale: scaled: vehicle 0%, 10 µM genistein 100% | AID 624202; further: nearly all actives have a fitted effect of over 80% in size
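Compounds are tested at multiple concentrations on MCF7 BRCA1-luciferase reporter cells seeded at 2000 per well; after 48 h, a single luminescence end-point is taken and curves fitted to the normalized data.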
RORg inh: blocks mouse ROR gamma transcriptional activity. actives 5.4% (n = 310,000). Potency, µM (highest dose often 53.6 µM), hits mostly inhibitors. P51450. Drosophila S2 Gal4-RORgamma UAS-luciferase reporter, 20 h. AID 2551; further: nearly all actives have a fitted effect of over 60% in size
Target sequence (P51450 whole entry, looked up, the tested form may be a part): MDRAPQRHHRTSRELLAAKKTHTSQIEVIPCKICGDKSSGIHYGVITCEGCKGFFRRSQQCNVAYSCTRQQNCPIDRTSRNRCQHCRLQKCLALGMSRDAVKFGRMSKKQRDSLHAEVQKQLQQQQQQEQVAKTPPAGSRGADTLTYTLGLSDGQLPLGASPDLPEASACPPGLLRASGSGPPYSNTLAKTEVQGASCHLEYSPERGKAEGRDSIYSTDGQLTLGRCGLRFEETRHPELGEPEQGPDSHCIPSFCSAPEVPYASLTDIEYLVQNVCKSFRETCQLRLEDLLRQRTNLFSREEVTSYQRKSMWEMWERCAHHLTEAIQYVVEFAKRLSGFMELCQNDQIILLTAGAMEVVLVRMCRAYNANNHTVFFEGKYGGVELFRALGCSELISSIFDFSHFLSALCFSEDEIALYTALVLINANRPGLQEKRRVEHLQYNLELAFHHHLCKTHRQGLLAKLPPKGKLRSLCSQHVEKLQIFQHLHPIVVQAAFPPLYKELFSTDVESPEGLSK
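In this cell-based reporter format, copper sulfate (700 uM final) drives Gal4–ROR gamma fusion expression from a metallothionein promoter in Drosophila Schneider cells; compounds preincubated 1 hr, reporter read after 20 hr at ambient temperature.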
Large screens that a line does not name were inactive. Unless noted, the call rests on the fitted dose curve; in most records, active means well fitted curve in the direction sought with a large enough effect; inconclusive means small, poorly fitted or top-dose-only effect, or another doubt; inactive means no such curve, though single readings can be large; an effect the other way counts as inactive or inconclusive.

O=C(N/N=C\c1ccccc1F)c1ccc(-c2ccccc2)cc1	ELG1 DNA repair inconclusive, BRCA1 expr up 10µM
O=C1N/C(=C\c2ccc(O)cc2)C(O)=C1C=NCc1ccccc1	Gal4-VP16 FLuc inconclusive, ELG1 DNA repair inconclusive, RORg inh 4µM
O=C(CSc1nc2ccccc2c(=O)n1Cc1ccco1)N1CCCCCC1	Gal4-VP16 FLuc inconclusive, ELG1 DNA repair inconclusive, RORg inh inconclusive
O=S(=O)(c1cccc(C(F)(F)F)c1)N1CCCC1c1cccnc1 (centres undefined)	none
COc1cc(/C=C/c2nc3ccccc3c(=O)[nH]2)ccc1OC(F)F	ELG1 DNA repair inconclusive, BRCA1 expr up 3.2µM
Clc1ccc(-n2nnc(-c3cccnc3Cl)n2)cc1Cl	ELG1 DNA repair inconclusive, BRCA1 expr up 4µM
c1ccc(CCc2nc(-c3cccnc3)no2)cc1	p53 reactivation inconclusive, ELG1 DNA repair inconclusive, BRCA1 expr up 10µM
Cc1cccc(OCc2nnc(SCC(=O)NCC3CCCO3)n2C)c1 (centres undefined)	none
C/C(=N\NC(N)=O)c1ccc(-n2ccnc2)cc1	none
CCC(C(=O)NC1CCCC1)N(C(=O)Cn1nnc(-c2ccc(C)o2)n1)c1cccc(O)c1 (centres undefined)	ELG1 DNA repair inconclusive, RORg inh inconclusive
COc1ccc(-n2nnc3c(=O)n(CC(=O)Nc4ccc5c(c4)OCCO5)cnc32)cc1OC	ELG1 DNA repair inconclusive
Oc1ccc(Cl)cc1CNCC1CCCO1 (centres undefined)	none
Fc1ccc(NC(=S)NCc2ccc3c(c2)OCO3)cc1	Gal4-VP16 FLuc inconclusive, RORg inh 11µM
COc1ccc(Nc2ccc([N+](=O)[O-])cn2)cc1	ELG1 DNA repair inconclusive, BRCA1 expr up inconclusive, RORg inh inconclusive (no result: p53 reactivation)
O=c1cc(-c2c(F)c(F)c(F)c(F)c2F)oc2ccccc12	Gal4-VP16 FLuc inconclusive, RORg inh 7.94µM
NS(=O)(=O)c1ccc(CCNC(=O)COC(=O)CC(c2ccccc2)c2ccccc2)cc1	p53 reactivation inconclusive, ELG1 DNA repair 21µM
COc1cccc(/C=N/NC(=O)CN(CCc2ccccc2)S(=O)(=O)c2ccc(NC(C)=O)cc2)c1	ELG1 DNA repair 23µM, RORg inh inconclusive
CC(C)CCN(C(=S)Nc1cccc(F)c1)C(C)c1cccs1 (centres undefined)	Gal4-VP16 FLuc inconclusive, ELG1 DNA repair inconclusive, RORg inh 20µM
COC(=O)c1c(NC(C)=O)sc(C(=O)N2CCOCC2)c1C	ELG1 DNA repair inconclusive
COc1cc(N/C(N)=N/c2nc(C)cc(C)n2)cc(OC)c1	ELG1 DNA repair inconclusive
COc1ccc(C2C(Oc3ccccc3)C(=O)N2c2cc(C)ccc2C)cc1OC (centres undefined)	ELG1 DNA repair inconclusive
Cc1ccc(NC(=O)CC2SC(=O)NC2=O)cc1 (centres undefined)	Gal4-VP16 FLuc 4.47µM, RORg inh 5.01µM
COc1ccc(CC(=O)OCC(=O)Nc2ccc3c(c2)OCO3)cc1	p53 reactivation inconclusive
O=C(CCC(=O)Nc1ccc(Cl)cc1)N/N=C/c1ccc2c(c1)OCO2	Gal4-VP16 FLuc 14µM, ELG1 DNA repair inconclusive
O=C(CCc1ccccc1)NCCC1=CCCCC1	p53 reactivation inconclusive, ELG1 DNA repair inconclusive, BRCA1 expr up 11.2µM
Fc1ccc(C2C3=C(Nc4ncnn42)c2ccccc2OC3c2ccncc2)cc1 (centres undefined)	ELG1 DNA repair inconclusive
COc1cc(/C=N/Nc2snc(SC)c2C#N)cc(OC)c1OC	Gal4-VP16 FLuc inconclusive, RORg inh inconclusive
COc1cc(C(=O)NC(=S)Nc2cccc(-c3cc4ccccc4oc3=O)c2)cc(OC)c1OC	ELG1 DNA repair inconclusive, RORg inh inconclusive
CC1=C(C(=O)Nc2cc(-c3cccc(F)c3)[nH]n2)C2(CCCCC2)OC1=O	Gal4-VP16 FLuc inconclusive
O=C(N/N=C/C=C/c1ccccc1)c1ccccc1Br	Gal4-VP16 FLuc inconclusive, ELG1 DNA repair inconclusive, RORg inh 3.16µM
CC(C)NC(=O)C1CCN(C2CCN(C(=O)c3cc4c(s3)CCCCC4)CC2)CC1	Gal4-VP16 FLuc 7.9µM, RORg inh 10µM
COc1ccc2cc(CCNC(=O)CC(C)(C)C)c(=O)[nH]c2c1	none
O=C(Nc1ccc(Cl)c(C(F)(F)F)c1)[C@@H]1CC=C[C@@H]2CCN(Cc3ccc(Cl)c(Cl)c3)C(=O)[C@@H]21	none (no result: p53 reactivation, Gal4-VP16 FLuc, ELG1 DNA repair, RORg inh)
C/C(=N\Nc1ccccc1Cl)c1ccc(-n2ccnc2)cc1	RORg inh 8.9µM
CC(C)C(=O)Nc1nnc(SCc2cccc(F)c2)s1	none
